The source of these data is PubChem BioAssay AID504339 (National Center for Advancing Translational Sciences (NCATS), 2011).

In all, about 390,000 compounds went through this assay and about 17,000 (4.4%) were called active. Where a call stands in place of a potency, no number is given. Not shown: some 8% with an inconclusive outcome. The call rests on the fitted dose curve; in most records, active means well fitted inhibition curve with a large enough effect; inconclusive means small, poorly fitted or top-dose-only effect; inactive means no such curve, though single readings can be large or run the other way. For the sample, actives were picked, then their nearest neighbours and some compounds at random.
Potency means the concentration at half of the fitted maximal effect.

Lysine-specific demethylase 4A (Homo sapiens), sequence (O75164 whole entry, looked up, the tested form may be a part): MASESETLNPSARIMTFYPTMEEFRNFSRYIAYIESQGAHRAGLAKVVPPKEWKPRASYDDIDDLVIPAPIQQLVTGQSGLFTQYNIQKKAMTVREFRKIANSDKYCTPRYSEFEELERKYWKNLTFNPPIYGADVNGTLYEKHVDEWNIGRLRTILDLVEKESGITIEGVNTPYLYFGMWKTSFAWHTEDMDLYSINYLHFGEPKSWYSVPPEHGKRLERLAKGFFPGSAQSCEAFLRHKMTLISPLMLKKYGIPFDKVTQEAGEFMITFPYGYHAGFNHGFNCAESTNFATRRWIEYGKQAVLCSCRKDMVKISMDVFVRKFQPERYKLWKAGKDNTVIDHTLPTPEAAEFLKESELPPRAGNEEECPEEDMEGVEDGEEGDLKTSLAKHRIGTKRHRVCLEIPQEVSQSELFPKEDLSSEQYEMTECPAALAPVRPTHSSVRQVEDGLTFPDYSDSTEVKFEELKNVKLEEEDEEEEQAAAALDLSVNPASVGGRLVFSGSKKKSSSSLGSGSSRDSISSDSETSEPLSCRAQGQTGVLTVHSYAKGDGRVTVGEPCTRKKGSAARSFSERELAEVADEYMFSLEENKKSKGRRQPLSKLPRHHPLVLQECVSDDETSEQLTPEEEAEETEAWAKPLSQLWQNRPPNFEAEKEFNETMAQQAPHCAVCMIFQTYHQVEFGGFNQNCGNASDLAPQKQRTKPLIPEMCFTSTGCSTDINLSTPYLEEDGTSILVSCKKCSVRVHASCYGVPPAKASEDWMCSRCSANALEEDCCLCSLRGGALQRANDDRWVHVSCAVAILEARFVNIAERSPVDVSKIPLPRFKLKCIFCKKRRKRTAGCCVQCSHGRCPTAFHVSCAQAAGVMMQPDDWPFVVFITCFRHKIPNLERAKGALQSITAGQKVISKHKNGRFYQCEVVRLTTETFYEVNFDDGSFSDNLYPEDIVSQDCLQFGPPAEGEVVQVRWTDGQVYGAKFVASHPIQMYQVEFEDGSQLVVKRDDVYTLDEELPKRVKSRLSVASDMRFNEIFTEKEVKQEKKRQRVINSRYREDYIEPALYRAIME

This assay addresses Lysine-specific demethylase 4A (Homo sapiens) (UniProt O75164). The assay is described as follows: qHTS Assay for Inhibitors of JMJD2A-Tudor Domain. Further: nearly all actives have a fitted effect of over 50% in size. The settings on record: AlphaScreen JMJD2A-Tudor / H3K4me3 peptide binding; series mostly up to 114 µM. For orientation: Quantitative high-throughput screening tests each substance at several concentrations.
Regarding `Cc1ccc(N(CC(=O)NCc2ccc(Cl)cc2)S(=O)(=O)N(C)C)cc1`, the Potency entry was “inactive”.
On to `C=CCN(CC=C)CCOc1ccccc1[N+](=O)[O-]`, for which the Potency is 1 µM (active).
On the same count and under the same terms, for `COc1ccc(CNC(=O)CCc2c(C)nn(-c3ccc(N4CCCC4)nn3)c2C)cc1` the value was “inactive”; for `Cc1cc(NC(=O)CCC(=O)N(CC(=O)NCC2CCCO2)c2ccccc2C)no1` (stereo not drawn), “inactive”.
As to `Cc1cccc(CCNC(=O)c2ccc3c(c2)nc2n3CCC(C)C2)c1` (stereo not drawn), the Potency entry was “inactive”.
Regarding `CCN(C(=O)COC(=O)Cc1c(F)cccc1Cl)c1c(N)n(Cc2ccccc2)c(=O)[nH]c1=O`, the Potency result was “inactive”.
As to `CC(C)(C)OC(=O)C1=C(CO)CS[C@@H]2[C@H](NC(=O)Cc3ccccc3)C(=O)N12`, the Potency result was “inactive”.
Same read-out and setting: the same measure for `O=C(NNC(=O)c1ccc(-c2ccccc2)cc1)Nc1ccccc1`: “inactive”; for `Cc1cc(=O)oc2cc(OC(C)C(=O)Nc3ccc(N4CCOCC4)cc3)ccc12` (stereo not drawn): 89.1 µM (active).
With `CCC1CCCCN1C(=O)Cn1c(=O)n(CCCCCC(=O)NCc2ccccc2)c(=O)c2sccc21` (stereo not drawn), the Potency result was “inactive”.
On to `CC(=O)N1CCCc2cc(S(=O)(=O)N3CCC(C(=O)NCc4ccc(F)cc4)CC3)ccc21`, for which the Potency entry is “inactive”.
`C(=N/N1CCN(c2ccccc2)CC1)/c1cccs1`: the Potency result is “inactive”.
As to `CC1CCCC(N2CCN(C(=O)c3ccc(F)cc3)CC2)C1` (stereo not drawn), the Potency is 10 µM (active).
In the case of `CC(C)n1cnc2c(NCc3ccccc3)cc(OCC3CCN(C)CC3)cc21`, the Potency is 39.8 µM (active).
Regarding `O=C(c1ccco1)N(Cc1nc2ccccc2c(=O)[nH]1)C1CCCC1`, the Potency result is “inactive”.
As to `Cc1ccc(N2CCN(C(=O)CCc3c(C)nc4c(c3C)c(=O)n(C)c(=O)n4C)CC2)c(C)c1`, the Potency result was “inactive”.
Consider `CCc1ccccc1NC(=O)N1CCN(C(=O)c2nsc3ccccc23)CC1`, for which the Potency entry was “inactive”.
On to `COC(=O)COc1ccc2c(c1C)O/C(=C\c1ccco1)C2=O`, for which the Potency result was “inactive”.
On to `CCOc1cccc(-c2nnc(SCC(=O)NC3CC3)n2C)c1`, for which the Potency entry was “inactive”.
For the molecule `Cc1ccc(C(=O)N/C(=C/c2cccs2)C(=O)NCC2CCCO2)cc1` (stereo not drawn), the Potency entry was “inactive”.
Still for that read-out and setting: for `Cc1ccc(S(=O)(=O)NCc2nc3nc(C)cc(C)n3n2)cc1` the value was “inactive”; for `O=C(C1COc2ccccc2O1)N(Cc1cccnc1)c1nc2c(F)cc(F)cc2s1` (stereo not drawn), “inactive”; for `COc1ccc(C2Nc3ccccc3C(=O)N2Cc2ccccc2)cc1Cn1nnc2ccccc21` (stereo not drawn), “inactive”.
On the same count and under the same terms, the same measure for `COCCCn1c(Cc2csc(Nc3cccc(Cl)c3)n2)nnc1SCC(=O)OC1CCCCC1`: 44.7 µM (active); for `O=C(COC(=O)c1ccccc1F)Nc1cc(S(=O)(=O)N2CCOCC2)ccc1N1CCCC1`: “inactive”; for `O=C(c1ccc(C(F)(F)F)cc1)N1CCC(c2nc(-c3ccc(S(=O)(=O)N4CCCC4)cc3)no2)CC1`: “inactive”.
As to `O=C(O)CCC(=O)NCc1ccc(C(=O)O)cc1`, the activity change, negative = inhibition is -1.53% [at 57.1 µM] (inactive).
On to `CCCCn1c(=S)[nH]c2cc(S(=O)(=O)N3CCCCC3)ccc21`, for which the Potency entry was “inactive”.
Still for that read-out and setting: the same measure for `O=c1/c(=C/c2ccc(CNS(=O)(=O)c3ccccc3)o2)sc2n1CCN=2`: “inactive”.
With `COc1ccc(-n2cnc3cc(C(=O)NC4CCCC4)ccc32)cc1`, the Potency result was “inactive”.
Same read-out and setting: for `COc1ccccc1-c1cc2nc(C)c(CCC(=O)O)c(C)n2n1` the value was “inactive”; for `COCCNCCOCCOc1cccc(OC)c1`, “inactive”; for `CCN1C(=O)c2ccccc2Sc2ccc(NC(=O)Cc3ccc(OC)cc3)cc21`, “inactive”.
As to `Cc1cccc(NC(=O)CSc2nc3c([nH]c4ccccc43)c(=O)n2-c2cc(C)cc(C)c2)c1`, the Potency entry was “inactive”.
Regarding `Clc1ccc(CSc2nncn3c2cc2occc23)cc1`, the Potency was 39.8 µM (active).
On to `CCCN(CCC)C(=O)C(Cc1ccccc1)NS(=O)(=O)c1ccc2c(c1)c(=O)n(C)c(=O)n2C` (stereo not drawn), for which the Potency result was “inactive”.
As for `Cc1ccccc1C(=O)N1CCN(c2ccc(NC(=O)c3cccs3)cc2)CC1`, the Potency entry was “inactive”.
As to `O=C(CSc1nnc(-c2ccccc2F)o1)Nc1cccc(C(F)(F)F)c1`, the Potency result was “inactive”.
On to `O=C(CN1CCN(C/C=C/c2ccccc2)CC1)Nc1ccc(F)cc1F`, for which the Potency entry was “inactive”.
Consider `Nc1ccc2c(c1)C(=Cc1cccnc1)c1ccccc1-2`, for which the Potency was 35.5 µM (active).
Take `CCOc1ccc(NC(=O)Cn2c(=O)n(CCCC(=O)NCc3ccc4c(c3)OCO4)c(=O)c3ccccc32)cc1`: the Potency result was “inactive”.
Take `Cc1onc(-c2ccccc2Cl)c1C(=O)N(Cc1ccc(N(C)C)cc1)C(C)C`: the Potency is 39.8 µM (active).
Take `NC(=O)CSc1nc2c(oc3ccccc32)c(=O)n1Cc1ccccc1`: the Potency result is “inactive”.
`CCOc1ccc(Nc2c(S(=O)(=O)c3ccccc3)cnc3ccccc23)cc1`: the Potency entry is “inactive”.
As for `CCCCN1C(=O)C(C)=C(C)C1OCCc1ccc(OC)c(OC)c1` (stereo not drawn), the Potency entry is “inactive”.
Regarding `Cc1ccc(S(=O)(=O)N(CC(=O)Nc2ccc(Cl)cc2Cl)c2ccccc2C)cc1`, the Potency result was “inactive”.
Turning to `COc1ccc(/C=N/N=C2/C(=O)Nc3ccccc32)cc1O`, the activity change, negative = inhibition is -12.8% [at 11.4 µM] (inactive).
`CCc1ccc(-n2nnc(-c3nc(-c4ccccc4)no3)c2C)cc1`: the Potency entry was “inactive”.
On to `Brc1ccccc1C1N=C(c2ccccc2)NO1` (stereo not drawn), for which the Potency result was “inactive”.
`O=C(N/N=C/c1ccc(Cl)cc1)c1nc2ccc([N+](=O)[O-])cc2c(=O)[nH]1`: the Potency is 28.2 µM (active).
`O=C(C1=C(O)C(=O)N(Cc2ccccc2)C1c1cccnc1)c1ccco1` (stereo not drawn): the Potency entry is “inactive”.
For `CCN1/C(=C/C(=S)Nc2ccccc2)Sc2ccccc21`, the Potency is 50.1 µM (active).
As for `Nc1scc[n+]1Cc1cccc2cccnc12`, the Potency result was “inactive”.
Still for that read-out and setting: for `CC(C)CCNc1nc(N2CCCC2)c2c(c1C#N)CCN(C)C2` the value was 44.7 µM (active).
On to `Cc1sc2ncn(CC(=O)NCCN(C)C)c(=O)c2c1S(=O)(=O)N1CCC(C)CC1`, for which the Potency is 22.4 µM (active).
In the case of `Cc1cccc(NC(=O)CSc2nc(-c3ccco3)cc(C(F)(F)F)n2)c1C`, the Potency entry was “inactive”.
As to `Cc1ccc2cccc(NC(=O)C(C)Oc3ccc(C)c(C)c3)c2n1` (stereo not drawn), the Potency result is “inactive”.
Consider `CCc1ccc(-c2cc(C(=O)NN3CCN(C)CC3)c3ccccc3n2)cc1`, for which the Potency entry is “inactive”.
Consider `O=C(CN1C(=O)COc2ccc(Cl)cc21)Nc1ccc(N2CCOCC2)cc1`, for which the Potency entry was “inactive”.
The same measure, in the same setting: the same measure for `COc1cc(/C=C/C(=O)OCC(=O)N2CCOCC2)ccc1OCC#N`: 50.1 µM (active).
For `Cc1cccc(C)c1Nc1c(-c2ccccc2O)nc2ncccn12`, the Potency entry was “inactive”.
As for `CCc1nnc(NC(=O)c2ccc(S(=O)(=O)NC3CCCCC3)cc2)s1`, the Potency entry was “inactive”.
Consider `Cc1ccc(Cl)cc1N1CCN(C(=O)c2cccn3c(=O)c4cc(Cl)ccc4nc23)CC1`, for which the Potency entry is “inactive”.
